Only some compounds are listed: those with a hit (about 5% of all), similar ones and a draw of the others.
SENP8 block-1 – inhibitors of human SENP8 protease; recombinant SENP8, Nedd8 substrate fluorescence; inhibition, % at 20 µM; hit rate 0.64% among 360,000; AID 602440; in the data active = inhibition mostly above about 40%, no sharp cut-off; inactive = mostly below about 27%
Target sequence (Q96LD8 whole entry, looked up): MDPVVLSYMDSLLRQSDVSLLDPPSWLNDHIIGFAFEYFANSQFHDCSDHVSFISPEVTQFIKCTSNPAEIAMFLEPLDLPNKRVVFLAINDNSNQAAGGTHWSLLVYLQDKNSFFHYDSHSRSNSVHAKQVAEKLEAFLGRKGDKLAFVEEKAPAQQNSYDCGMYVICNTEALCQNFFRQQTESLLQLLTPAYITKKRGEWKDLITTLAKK
AHR act – activators of human aryl hydrocarbon receptor; AID 2796; AHR-responsive luciferase reporter cells, luminescence; activation, % at 5 µM; hit rate 2.5% among 320,000; in the data active = activation above about 47%;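 note: 0% = vehicle wells and 100% = reference agonist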
EBI2 antag – antagonists of human EBI2 receptor; hit rate 0.81% among 360,000; inhibition, % at 5 µM; EBI2 beta-arrestin recruitment, luminescence, 7a,25-OHC stimulated; AID 651636; in the data active = inhibition above about 38%;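 note: enzyme fragment complementation signal reports receptor beta-arrestin coupling in cells; 0% = agonist plus DMSO wells and 100% = wells without agonist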
Target sequence (P32249 whole entry, looked up, the tested form may be a part): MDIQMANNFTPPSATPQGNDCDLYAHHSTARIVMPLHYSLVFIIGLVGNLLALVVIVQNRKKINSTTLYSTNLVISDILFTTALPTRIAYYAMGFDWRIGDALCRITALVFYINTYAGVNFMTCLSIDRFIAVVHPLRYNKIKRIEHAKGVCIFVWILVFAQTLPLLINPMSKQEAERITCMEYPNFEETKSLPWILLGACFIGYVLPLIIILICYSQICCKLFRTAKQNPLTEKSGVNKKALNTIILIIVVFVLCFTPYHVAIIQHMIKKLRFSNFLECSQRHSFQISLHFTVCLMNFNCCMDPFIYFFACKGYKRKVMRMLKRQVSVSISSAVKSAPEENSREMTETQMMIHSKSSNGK
SENP6 inh – inhibitors of human SENP6 protease; Q9GZR1; Recombinant SENP6 catalytic domain, aminoluciferin luminescence; inhibition, % at 10 µM; hit rate 1.8% among 330,000; AID 2599;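 active = inhibition above about 50% at the single tested dose, limit read from the data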;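 note: plate controls were DMSO wells with enzyme for no effect and DMSO wells lacking enzyme for full effect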
SENP7 inh – blocks the human protease SENP7 | inhibition, % at 5 µM | hit rate 1.5% among 330,000 | Q9BQF6 | AID 434973 | recombinant SENP7, Z-RLRGG-aminoluciferin luminescence, 40 min;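 active = inhibition above about 50% at the single test dose, limit read from the data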;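 note: plate controls were DMSO with enzyme for no effect and no enzyme buffer wells for full effect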
SENP8 block-2 – inhibitors of human SENP8 protease; Q96LD8; purified SENP8, Z-RLRGG-aminoluciferin cleavage, luminescence; inhibition, % at 10 µM; hit rate 1.2% among 330,000; AID 2540; in the data active = inhibition above about 50%
EBI2 antag conf – confirmation of human EBI2 receptor antagonists; hit rate 29% among 2,400; EBI2 beta-arrestin luminescence, 7a,25-OHC antagonism; inhibition, % at 5 µM; shares compounds with EBI2 antag;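 active = inhibition of at least 50%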
EBI2 ag – EBI2 agonism counter-screen; AID 652000; EBI2-expressing cells, agonist mode, luminescence, 60 min; 0% vehicle, 100% 7α,25-dihydroxycholesterol control; activation, % at 5 µM; 2,400 tested, under 10 active; shares compounds with EBI2 antag;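 active = activation of at least 50%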
bGal counter – counter-screen for EBI2 antagonists: E. coli beta-galactosidase inhibition. shares compounds with EBI2 antag. purified beta-galactosidase, luminescent Galacton Star, 15 min. inhibition, % at 5 µM. hit rate 1% among 2,400. AID 652176;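 active = replicate-average signal at least 3 plate SD below neutral wells, shown as high inhibition, flagging enzyme-inhibiting false positives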;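 note: 0% = DMSO wells with enzyme and 100% = wells lacking enzyme; higher means stronger loss of beta-gal luminescence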
The depositor's hits bear a star; . = not tested or not shown.

SMILES	SENP8 block-1	AHR act	EBI2 antag	SENP6 inh	SENP7 inh	SENP8 block-2	EBI2 antag conf	EBI2 ag	bGal counter
N/C(=N\OC(=O)Cc1ccccc1[N+](=O)[O-])c1ccccn1	6	5	2	0	-3	2	.	.	.
O=C1Cn2nnc(-c3ccccc3)c2C2c3ccccc3CCN12 (stereo unspecified)	11	.	-3	.	.	.	.	.	.
Cc1cccc(N2CCN(C(=O)c3ccc4[nH]c(C)c(C)c4c3)CC2)c1C	-8	0	69*	-6	8	0	51*	0	-6
O=C(COc1ccc(Cl)cc1)N1CCN(Cc2ccc3c(c2)OCO3)CC1	8	1	87*	-18	-10	-11	61*	-1	-14
CN1CCN(NC(=O)/C=C/c2ccc(Br)cc2)CC1	10	2	78*	1	5	4	48	-1	-9
O=C(CN1C(=O)NC2(CCCC2)C1=O)Nc1nc(-c2ccc(F)cc2)cs1	15	2	-19	1	-2	-6	.	.	.
Cc1cccc(C)c1OCC(=O)Nn1c(C)nc2ccccc2c1=O	13	0	-4	-4	5	4	.	.	.
Cc1ccc(/C=C2\S/C(=N/S(=O)(=O)c3cccs3)NC2=O)cc1	9	-2	2	39	13	9	.	.	.
CC(=O)c1ccc(N2CCN(C(=O)c3cc(-c4ccncc4)nc4ccc(Cl)cc34)CC2)cc1	-8	13	45*	-9	15	-1	25	2	8
COc1ccc(-c2nc(C)ncc2-c2ccc(Cl)cc2)c(O)c1	0	2	54*	3	8	3	26	-1	-6
CCCC(=O)Nc1nc2ccc(OC)cc2s1	9	5	-4	-6	2	2	.	.	.
CCC1NC(=O)c2cc3ccccc3cc2-n2c1nc1ccc(OC)cc1c2=O (stereo unspecified)	-17	.	12	.	.	.	.	.	.
O=C(CNS(=O)(=O)c1c(F)cc(F)cc1Br)OCC(=O)N1CCCC1=O	4	2	4	-3	1	-4	.	.	.
COc1ccccc1C(=O)N/C(=C\c1cn(C)c2ccccc12)C(=O)N1CCCC1	-31	39	-7	14	-3	1	.	.	.
C(#CC1CCCCC1)c1ccc2c(c1)COc1c3ccccc3nn1-2	-2	-8	12	37	19	16	.	.	.
Nc1ccc2nc(CCCCc3nc4ccccc4[nH]3)[nH]c2c1	12	.	-10	15	7	4	.	.	.
CC(=O)N1N=C(c2ccc(C)cc2)OC1c1ccc(Br)cc1 (stereo unspecified)	-4	5	17	15	11	7	.	.	.
CCOC(=O)c1oc2ccccc2c1NC(=O)c1cccc(OC)c1	-38	-3	5	11	-5	-10	.	.	.
CCCCNC(=S)NNC(=O)c1c(C)nc2ccccn12	-41	1	9	-22	-1	-7	.	.	.
CCOC(=O)C1(C)NC(c2ccco2)C2C(=O)N(C)C(=O)C21 (stereo unspecified)	13	-3	-12	10	-8	-8	.	.	.
CCOC(=O)Cc1csc(NC(=O)/C=C/c2ccc(OC)cc2)n1	-113	-1	46*	0	20	-9	19	1	3
O=S(=O)(CC(O)COc1ccc(Br)cc1)c1ccccc1 (stereo unspecified)	2	1	45*	-6	-4	-2	18	-2	-6
COc1ccccc1N1CCN(C(=O)c2cc(-c3ccc(F)cc3)on2)CC1	24	-2	57*	-10	5	1	48	-1	6
O=C(O)/C=C\C(=O)Nc1ccccc1C(=O)N1CCC(O)(c2ccc(Cl)cc2)CC1	-6	.	6	.	.	.	.	.	.
O=C(O)c1ccccc1C(=O)NCc1c(Cl)cccc1Sc1ccc(Cl)cc1	14	9	-2	-29	-10	-8	.	.	.
SMILES	SENP8 block-1	AHR act	EBI2 antag	SENP6 inh	SENP7 inh	SENP8 block-2	EBI2 antag conf	EBI2 ag	bGal counter
CC(C)(C)NC(=O)CN(CCN1CCOCC1)C(=O)CNS(=O)(=O)c1ccccc1	10	-1	6	-14	4	6	.	.	.
Cc1ccc(S(=O)(=O)NC(C)(C)CSc2ccccn2)cc1	34	-1	-9	-26	-3	0	.	.	.
COC(CNC(=O)c1ccc2c(c1)ncn2-c1cccc(C)c1)OC	17	-2	1	5	1	0	.	.	.
O=C(CN1CCN(C(=O)C2CCN(C(=O)/C=C/c3ccccc3)CC2)CC1)Nc1ccc(F)cc1	2	.	62*	.	.	.	28	0	8
COc1cc(-c2nc3ccc(C)cn3c2NCc2ccccc2)ccc1SC1CCCCC1	-481	10	72*	-22	-9	2	55*	2	-1
Cc1ccc(/C=C/C(=O)NCCCc2ccccc2)cc1	17	2	49*	-9	2	-4	39	-1	-2
COc1ccc(-n2c(Cc3cccn3C)nnc2SCC(=O)Nc2cccc(C)c2C)cc1	2	1	49*	-3	-2	4	25	-2	-8
Cc1ccc(S(=O)(=O)N2CCN(C(=O)/C=C/c3ccccc3)CC2)cc1C	9	.	89*	-3	-11	-5	76*	-1	-8
O=C1NN=C(c2ccc(Br)cc2)CC1c1ccc(Cl)cc1 (stereo unspecified)	8	9	74*	2	10	-2	52*	-2	-2
COC(=O)c1ccccc1NC(=O)c1ccc(COc2cccc3ccccc23)o1	-46	16	8	-10	10	0	.	.	.
CCOC(=O)N1CCN(C(=O)COc2ccc(Br)cc2Cl)CC1	8	-1	62*	0	-8	-15	28	1	2
CSc1cc(-c2ccc(Cl)cc2)c(C(=O)NC(C)C)s1	-23	1	47*	-4	6	2	34	1	-1
O=C(/C=C/c1ccc(F)cc1)N1CCN(c2ncccn2)CC1	6	3	93*	1	-5	-4	78*	-1	-5
Nc1c(S(=O)(=O)c2ccccc2)c2nc3ccccc3nc2n1/N=C/c1ccco1	-284	-6	67*	-1	5	3	77*	0	-14
O=C(Nc1cccc2ccccc12)N1CCN(c2ccccc2)CC1	-462	8	6	11	3	-6	.	.	.
CCN1CCN(C(=O)/C=C/c2ccc(F)cc2)CC1	12	-1	84*	3	-2	2	71*	0	5

Assay outcomes (PubChem)
